For eight molecules, outcome and AC50 results are on record in PubChem BioAssay (EPA / NIEHS).

Test [1] is described as follows: ATG_CRE_CIS: Attagene CIS-FACTORIAL HepG2 Assay for human cAMP Responsive Element (CRE) binding protein 3 (AID 2282926). The note with it: HepG2 CRE cis-reporter, Attagene multiplexed mRNA; actives raise or lower the signal. The method in brief: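 Capillary electrophoresis of 6-FAM-labelled, HpaI-digested PCR products quantified reporter transcripts. These came from HepG2 transiently transfected with cis-element reporters and exposed to test chemicals for 24 hours, with DMSO defining baseline activity.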

Test [2] concerns the target CCAAT/enhancer-binding protein beta (Homo sapiens) (UniProt P17676). The test can be described thus: ATG_C_EBP_CIS: Attagene CIS-FACTORIAL HepG2 Assay for human CCAAT/Enhancer Binding Protein (C/EBP) beta (AID 2282927). The note with it: HepG2 Attagene cis-factorial transcription factor reporter; actives raise or lower the signal. A digest of the protocol: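 HepG2 transiently transfected with multiplexed reporter units under cis-regulatory promoters reporting endogenous C/EBPb activity. After 24 h exposure, reporter mRNA assayed by RT-PCR, fluorescent labelling, HpaI digestion and capillary electrophoresis; bidirectional fitting versus DMSO.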

Test [3] in a line: ATG_CMV_CIS: Attagene CIS-FACTORIAL HepG2 Assay for human CMV (Internal Marker) (AID 2282928).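 Note: endpoint acts as a background internal control marker rather than a target.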 Particulars: HepG2 CMV promoter reporter, transcription factor profiling; actives raise or lower the signal. A digest of the protocol:
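24 h chemical treatment, HepG2 with transient multi-reporter transfection; RNA → oligo(dT) RT → PCR → 6-FAM extension → HpaI digest → CE fluorescence. Bidirectional fit, DMSO negative control.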

Test [4] can be described thus: ATG_DR4_LXR_CIS: Attagene CIS-FACTORIAL HepG2 Assay for human Liver X Receptor (LXR), DR4 submotif (AID 2282929). The note with it: HepG2 Attagene DR4 cis-reporter, mRNA transcription; actives raise or lower the signal. The method in brief: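 Transiently transfected HepG2 liver cells; cis-regulated reporters; 24 h dosing. RT-PCR plus CE read-out of reporter mRNA. DMSO baseline, bidirectional curve fitting.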

For test [5], the target named is Aryl hydrocarbon receptor (Homo sapiens) (UniProt P35869). The test can be described thus: ATG_Ahr_CIS: Attagene CIS-FACTORIAL HepG2 Assay for human Aryl Hydrocarbon Receptor (Ahr) (AID 2282930). Particulars: HepG2 AhR cis-factorial reporter transcription; actives raise or lower the signal. A digest of the protocol: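 HepG2 cells transiently transfected with cis-element-driven multiplexed reporter units; endogenous AhR activity read as reporter mRNA 24 h after dosing, via RT-PCR, 6-FAM labelling, HpaI digestion and capillary electrophoresis. Bidirectional fit relative to DMSO.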

A short description of test [6]: ATG_BRE_CIS: Attagene CIS-FACTORIAL HepG2 Assay for human Bone Morphogenetic Protein (BMP) Response Element (BRE) (AID 2282933). The note with it: HepG2 BMP response element reporter, Attagene transcription factor profiling; actives raise or lower the signal. A digest of the protocol:
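Endogenous transcription factor activity at a BMP response element was monitored in transfected HepG2 cells 24 h after dosing. Fluorescent RT-PCR products were resolved by capillary electrophoresis, and activity was fitted in both directions versus DMSO.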

In test [7] the target is Retinoic acid receptor alpha (Homo sapiens) (UniProt P10276). The test can be described thus: ATG_DR5_RAR_CIS: Attagene CIS-FACTORIAL HepG2 Assay for human Retinoic Acid Receptor Alpha (RARE), DR5 submotif (AID 2282934). Particulars: HepG2 Attagene cis-factorial RARE DR5 reporter, mRNA; actives raise or lower the signal. A digest of the protocol: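 HepG2 cells transiently transfected with multiplexed reporter units; DR5 cis-element drives reporter through endogenous transcription factors. After 24 h dosing, reporter mRNA quantified by RT-PCR, fluorescent labeling, HpaI digestion and capillary electrophoresis; bidirectional fitting versus DMSO.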

Test [8] has as its target Transcription factor E2F1 (Homo sapiens) (UniProt Q01094). The test can be described thus: ATG_E2F_CIS: Attagene CIS-FACTORIAL HepG2 Assay for human E2F Transcription Factor 1 (AID 2282935). The note with it: HepG2 Attagene cis-reporter, E2F reporter RNA transcripts; actives raise or lower the signal. The method in brief: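 Transient MRTU transfection of HepG2; 24 h compound exposure; RNA → oligo(dT) RT → PCR → FAM label → HpaI cut → CE fluorescence. Gain/loss of signal fit against DMSO.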

The nature of test [9]: ATG_E_Box_CIS: Attagene CIS-FACTORIAL HepG2 Assay for human Enhancer Box (E-box) (AID 2282936). Particulars: HepG2 E-box cis-reporter transcription, actives raise or lower the signal. The method in brief:
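Transiently transfected HepG2, endogenous TF-driven reporters, 24 h dosing. Readout: RT-PCR plus capillary electrophoresis of fluorescent reporter fragments. Gain or loss of signal fitted bidirectionally against DMSO baseline.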

A short description of test [10]: ATG_M_61_CIS: Attagene CIS-FACTORIAL HepG2 Assay for M61 Transcription Factor (Internal Marker) (AID 2282937). The note with it: HepG2 Attagene CIS-FACTORIAL M61 internal marker reporter; actives raise or lower the signal. A digest of the protocol:
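Multiplexed reporter mRNA assay, HepG2 human hepatoma cells, 24 h treatment. Signal: FAM-labelled, HpaI-digested RT-PCR fragments by CE. Fit: bidirectional, baseline DMSO.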

A short description of test [11]: ATG_EGR_CIS: Attagene CIS-FACTORIAL HepG2 Assay for human Early Growth Response 1 (EGR1) (AID 2282938). Particulars: HepG2 Attagene CIS-FACTORIAL EGR reporter mRNA; actives raise or lower the signal. A digest of the protocol: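 Multiplexed cis-reporter system in human hepatoma HepG2 cells, transiently transfected. Cells are dosed for 24 h; reporter transcripts are amplified, fluorescently tagged and sized by capillary electrophoresis, with DMSO as negative control.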

Test [12] in a line: ATG_M_19_CIS: Attagene CIS-FACTORIAL HepG2 Assay for M19 Transcription Factor (Internal Marker) (AID 2282939). Particulars: HepG2 Attagene CIS-FACTORIAL M19 internal marker reporter; actives raise or lower the signal. The method in brief:
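Background-control endpoint from a multiplexed HepG2 reporter panel. Cells carrying cis-regulated reporter constructs are treated 24 h, then reporter transcripts are amplified, fluorescently labelled and sized by capillary electrophoresis. DMSO defines baseline.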

The nature of test [13]: ATG_Ets_CIS: Attagene CIS-FACTORIAL HepG2 Assay for human Erythroblast Transformation Specific (ETS) (AID 2282941). Particulars: HepG2 ETS cis-reporter transcription, actives raise or lower the signal. The method in brief: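 Cis-regulated reporter mRNA induction in HepG2 (transient transfection), 24 h exposure, RT-PCR plus capillary electrophoresis detection; DMSO serves as negative control and baseline.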

For test [14], the target named is Hepatocyte nuclear factor 3-beta (Homo sapiens) (UniProt Q9Y261). Description: ATG_FoxA2_CIS: Attagene CIS-FACTORIAL HepG2 Assay for human Forkhead box A2 (FOXA2) (AID 2282942). Particulars: HepG2 cis-reporter transcription factor activity, 24 h; actives raise or lower the signal. A digest of the protocol: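 Multiplexed cis-element reporter assay in transiently transfected HepG2. Twenty-four hours post-dosing, RNA was reverse-transcribed, amplified, FAM-labelled, HpaI-digested and separated by CE. Activity gain or loss relative to DMSO.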

Test [15] is described as follows: ATG_FoxO_CIS: Attagene CIS-FACTORIAL HepG2 Assay for human Forkhead box O (FoxO) (AID 2282943). The note with it: HepG2 Attagene cis-reporter, FoxO element, mRNA; actives raise or lower the signal. The method in brief:
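HepG2 cells transiently transfected with cis-element-driven reporter units report endogenous FoxO activity. After 24 h chemical exposure, reporter mRNA quantified by RT-PCR, fluorescent labeling, HpaI digestion and capillary electrophoresis; bidirectional fit versus DMSO.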

The nature of test [16]: ATG_GATA_CIS: Attagene CIS-FACTORIAL HepG2 Assay for human GATA Binding Protein (AID 2282944). The note with it: HepG2 GATA cis-element reporter, Attagene multiplex mRNA; actives raise or lower the signal. A digest of the protocol:
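Endogenous transcription factor activity was captured through cis-promoter-driven reporters in transfected HepG2 cells. After 24 h exposure, reporter transcripts were quantified by RT-PCR with fluorescent capillary electrophoresis, and responses fitted both directions against DMSO.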

Test [17] is described as follows: ATG_GLI_CIS: Attagene CIS-FACTORIAL HepG2 Assay for human Zinc Finger Protein GLI1 (AID 2282945). Particulars: HepG2, Attagene cis-factorial reporter mRNA, GLI element; actives raise or lower the signal. A digest of the protocol:
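Transiently transfected HepG2 cells report endogenous transcription factor activity via cis-element-driven reporter units. After 24 h compound exposure, reporter mRNA was measured by RT-PCR with capillary electrophoresis; bidirectional fitting against DMSO baseline.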

The nature of test [18]: ATG_AP_1_CIS: Attagene CIS-FACTORIAL HepG2 Assay for human Activator Protein 1 (AP-1) (AID 2282931). Particulars: HepG2 Attagene cis-factorial AP-1 reporter mRNA; actives raise or lower the signal. The method in brief:
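We transfected HepG2 cells transiently with a set of cis-regulated reporter transcription units, dosed them for 24 h, and quantified reporter mRNA via RT-PCR and capillary electrophoresis, scoring gain or loss of signal relative to DMSO.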

Test [19] is described as follows: ATG_AP_2_CIS: Attagene CIS-FACTORIAL HepG2 Assay for human Activator Protein 2 (AP-2) (AID 2282932). The note with it: HepG2 AP-2 cis-reporter, Attagene transcription factor profiling; actives raise or lower the signal. The method in brief:
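Read-out: fluorescent reporter mRNA via RT-PCR and capillary electrophoresis, 24 h post-dose in transiently transfected HepG2. Endogenous factors drive cis-promoter reporters; gain or loss of signal fitted bidirectionally against DMSO.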

The nature of test [20]: ATG_ERE_CIS: Attagene CIS-FACTORIAL HepG2 Assay for Estrogen Response Element (ERE) (AID 2282940). Particulars: HepG2 ERE cis-reporter, Attagene RNA transcript; actives raise or lower the signal. The method in brief:
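Cells used were human hepatoma HepG2, transfected with multiple reporter transcription units under cis-regulatory promoters. Reporter mRNA, read 24 h post-dosing via fluorescent RT-PCR products on capillary electrophoresis, was fitted bidirectionally relative to DMSO.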

Calls of active or inactive are those of the source. Rule for the calls: active = hit-call score of the fitted dose curve at least 0.9, where 1 is the maximum; inactive = score below 0.9.

Sequence of Retinoic acid receptor alpha (Homo sapiens) (P10276 whole entry, looked up): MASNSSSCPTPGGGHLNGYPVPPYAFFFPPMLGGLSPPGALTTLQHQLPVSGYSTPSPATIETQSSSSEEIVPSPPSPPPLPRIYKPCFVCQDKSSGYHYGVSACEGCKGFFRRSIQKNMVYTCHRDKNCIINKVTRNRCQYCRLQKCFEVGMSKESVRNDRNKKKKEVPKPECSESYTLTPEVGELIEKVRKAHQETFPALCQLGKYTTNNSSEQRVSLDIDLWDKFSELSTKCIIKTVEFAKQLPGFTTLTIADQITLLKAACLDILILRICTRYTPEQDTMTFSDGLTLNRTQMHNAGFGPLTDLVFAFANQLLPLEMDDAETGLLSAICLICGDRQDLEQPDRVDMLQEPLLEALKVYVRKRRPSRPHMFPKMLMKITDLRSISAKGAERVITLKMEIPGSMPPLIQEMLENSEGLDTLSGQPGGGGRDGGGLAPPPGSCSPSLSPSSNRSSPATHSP
Sequence of Transcription factor E2F1 (Homo sapiens) (Q01094 whole entry, looked up): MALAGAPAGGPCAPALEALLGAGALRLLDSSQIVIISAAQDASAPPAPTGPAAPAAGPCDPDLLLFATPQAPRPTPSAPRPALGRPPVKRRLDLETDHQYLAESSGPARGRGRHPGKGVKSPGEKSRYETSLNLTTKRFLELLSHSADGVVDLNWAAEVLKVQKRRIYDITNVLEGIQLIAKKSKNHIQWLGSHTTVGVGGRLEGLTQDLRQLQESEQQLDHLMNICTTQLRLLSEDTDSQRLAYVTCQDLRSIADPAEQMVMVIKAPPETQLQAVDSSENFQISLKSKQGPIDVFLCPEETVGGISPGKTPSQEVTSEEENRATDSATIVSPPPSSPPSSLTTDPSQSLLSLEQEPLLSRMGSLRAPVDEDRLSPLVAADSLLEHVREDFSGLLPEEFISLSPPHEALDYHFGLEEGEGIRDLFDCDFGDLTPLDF
Sequence of CCAAT/enhancer-binding protein beta (Homo sapiens) (P17676 whole entry, looked up): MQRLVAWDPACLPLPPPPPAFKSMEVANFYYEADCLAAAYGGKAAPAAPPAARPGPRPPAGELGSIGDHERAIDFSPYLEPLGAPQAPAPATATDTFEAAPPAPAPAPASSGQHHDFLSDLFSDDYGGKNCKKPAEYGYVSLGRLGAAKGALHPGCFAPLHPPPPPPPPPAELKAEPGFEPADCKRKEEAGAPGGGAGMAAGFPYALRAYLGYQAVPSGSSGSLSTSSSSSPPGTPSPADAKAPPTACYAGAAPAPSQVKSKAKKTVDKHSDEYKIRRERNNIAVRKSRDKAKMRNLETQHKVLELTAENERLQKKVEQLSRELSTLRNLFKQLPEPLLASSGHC
Sequence of Aryl hydrocarbon receptor (Homo sapiens) (P35869 whole entry, looked up): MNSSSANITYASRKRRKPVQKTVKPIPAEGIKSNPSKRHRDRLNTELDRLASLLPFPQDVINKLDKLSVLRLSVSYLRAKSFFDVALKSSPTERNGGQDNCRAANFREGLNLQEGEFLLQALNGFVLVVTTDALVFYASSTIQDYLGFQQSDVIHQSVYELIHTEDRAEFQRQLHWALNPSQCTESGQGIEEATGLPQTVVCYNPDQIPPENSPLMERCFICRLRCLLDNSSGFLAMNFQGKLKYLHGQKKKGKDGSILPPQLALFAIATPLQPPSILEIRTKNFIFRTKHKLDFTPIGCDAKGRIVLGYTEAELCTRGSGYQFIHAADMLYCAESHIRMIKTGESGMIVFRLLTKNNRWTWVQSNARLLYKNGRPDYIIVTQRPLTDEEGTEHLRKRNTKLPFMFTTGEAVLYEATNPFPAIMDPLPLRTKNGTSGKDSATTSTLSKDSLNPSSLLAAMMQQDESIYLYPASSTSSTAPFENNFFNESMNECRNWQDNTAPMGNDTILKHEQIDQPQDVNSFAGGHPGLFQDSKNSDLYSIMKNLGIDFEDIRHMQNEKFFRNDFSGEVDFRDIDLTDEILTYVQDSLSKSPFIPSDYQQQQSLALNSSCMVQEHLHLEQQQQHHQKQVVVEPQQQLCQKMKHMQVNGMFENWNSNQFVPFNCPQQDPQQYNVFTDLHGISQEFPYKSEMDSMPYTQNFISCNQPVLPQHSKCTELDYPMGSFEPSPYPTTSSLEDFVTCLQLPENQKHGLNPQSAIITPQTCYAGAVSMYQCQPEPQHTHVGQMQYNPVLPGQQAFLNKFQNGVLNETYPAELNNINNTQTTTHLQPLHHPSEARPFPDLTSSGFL
Sequence of Hepatocyte nuclear factor 3-beta (Homo sapiens) (Q9Y261 whole entry, looked up): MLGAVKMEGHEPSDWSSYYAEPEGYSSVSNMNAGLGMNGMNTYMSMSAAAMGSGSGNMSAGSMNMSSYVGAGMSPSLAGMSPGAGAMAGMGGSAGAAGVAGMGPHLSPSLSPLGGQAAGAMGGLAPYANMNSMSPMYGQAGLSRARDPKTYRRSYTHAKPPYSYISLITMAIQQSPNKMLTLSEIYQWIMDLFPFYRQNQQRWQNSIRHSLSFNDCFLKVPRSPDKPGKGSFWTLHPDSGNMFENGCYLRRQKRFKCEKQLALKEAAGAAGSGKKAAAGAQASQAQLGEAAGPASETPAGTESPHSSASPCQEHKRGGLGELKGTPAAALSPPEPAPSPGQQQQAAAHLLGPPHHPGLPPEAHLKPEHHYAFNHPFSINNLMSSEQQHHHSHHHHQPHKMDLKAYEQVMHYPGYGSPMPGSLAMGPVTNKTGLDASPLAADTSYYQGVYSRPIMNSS

For the molecule `CCCCC(CC)COC(=O)c1ccc(C(=O)OCC(CC)CCCC)c(C(=O)OCC(CC)CCCC)c1` (centres undefined), the molecule was classed as inactive in test [1], in test [2], in [3], in [4], in test [5] and in test [6]. Moreover, the result in test [7], in test [8], in test [9], in [10], in test [11] and in [12] was inactive. In addition, the result in test [13], in test [14], in [15], in test [16] and in test [17] was inactive.

For `Cc1cc(N=Nc2ccccc2C)ccc1N`, the outcome in [1], in test [2], in [3], in [4], in test [7] and in test [8] was inactive. For the same molecule, the outcome in [9], in [10], in test [12], in test [13], in test [15] and in test [16] was inactive. For the same molecule, the outcome in test [17] was inactive. Moreover, the AC50 was 2.99 µM (active) in test [5], 33.4 µM (active) in test [6], 21.6 µM (active) in [11] and 15.7 µM (active) in test [14].

As to `[Cl-].[Cl-].[Hg+2]`, the molecule was called inactive in test [1], in test [2], in test [3], in test [5], in test [6] and in [8]. Moreover, the result in [9], in test [10], in [11], in test [12], in test [13] and in test [14] was inactive. The call in test [15], in test [16] and in test [17] was inactive. Moreover, the AC50 in test [4] was 33.4 µM (active).

In the case of `OCCOCCO`, the result in [1], in [3], in test [4], in [5], in [19] and in test [6] was inactive. Besides, the molecule was classed as inactive in test [7], in [8], in test [9], in test [10], in [11] and in [12]. The molecule was called inactive in [20], in [13], in test [14], in [15], in test [16] and in [17]. In [18], the AC50 is 0.00963 µM (active).

With `Nc1ccc(Oc2ccc(N)cc2)cc1`, the outcome in test [1], in test [3], in test [4], in test [5], in test [18] and in test [19] was inactive. Besides, the molecule was classed as inactive in test [6], in test [7], in test [8], in [9], in [10] and in test [11]. Further, the molecule was classed as inactive in [12], in test [13], in [14], in test [15], in test [16] and in test [17].

Consider `CCC12COCN1COC2`, for which the call in test [1], in [3], in [4], in test [5], in [18] and in [19] was inactive. Further, the molecule was called inactive in test [6], in test [8], in test [9], in test [10], in test [11] and in test [12]. The molecule was classed as inactive in [20], in [13], in [14], in [15], in [16] and in test [17].

Consider `CN(C)c1ccccc1`, for which the call in [1], in [2], in test [3], in test [4], in [18] and in test [6] was inactive. Further, the molecule was classed as inactive in [7], in test [8], in [9], in test [10], in test [11] and in [12]. Moreover, the molecule was called inactive in test [13], in test [14], in test [15], in [16] and in test [17].

Take `c1ccc2c(c1)-c1cccc3cccc-2c13`: the outcome in test [1], in [2], in test [3], in test [4], in [19] and in [6] was inactive. Further, the molecule was classed as inactive in test [7], in test [8], in [9], in [10], in test [11] and in test [13]. The outcome in test [14], in [15], in [16] and in [17] was inactive. Moreover, in test [12], the AC50 is 0.00801 µM (active).
